TCR activator = activators of T cell receptors. primary human leukocytes, anti-CD3, IL-2 HTRF, 48 h. Potency, µM (titrated, usually from 9.22 µM), inactives show at the highest dose activation of IL-2 secretion, usual class: activators. 330,000 tested, under 10 active. AID 504894; further: % of control where 0% means no effect
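IL-2 produced over 48 hr by a-CD3 bead-stimulated primary human leukocytes exposed to compounds was detected with a homogeneous time-resolved FRET immunoassay, 665nm acceptor signal after 320nm excitation.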
Sfp inh = blocks B. subtilis Sfp PPTase activity. Q9F4F7. Biochemical Sfp PPTase activity, qHTS. Potency, µM, for the others: largest response in the series, negative = inhibition, hits mostly inhibitors. 3.5% of 310,000 active;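 further: the enzyme is Sfp with the accession as filed and its product quenches rhodamine fluorescence; potency means the concentration at half of the fitted maximal effect; 0% = enzyme reaction without inhibitor and -100% = no enzyme wells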
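With Hepes-Na pH 7.6 buffer containing 10 mM MgCl2, Sfp (15 nM) modified BHQ-2-YbbR (12.5 uM) using rhodamine-CoA (5 uM). Two reads 30 minutes apart at 525/598 nm yielded each well's rate.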
ClpP mod = qHTS Assay for Activators of ClpP. 1.9% of 340,000 active. Potency, µM (highest dose often 57.5 µM), inactives show at the highest dose activity change, negative = active. purified B. subtilis ClpP, FRET peptide cleavage, 20 min; active means well fitted falling curve with a large enough effect; inconclusive means small, poorly fitted or top-dose-only effect; inactive means no such curve, though single readings can be large or run the other way; further: potency means the concentration at half of the fitted maximal effect; the source files actives as falling curves though it sought activators and does not explain the sign; nearly all actives have a fitted effect of over 65% in size
Target sequence (P80244 whole entry, looked up): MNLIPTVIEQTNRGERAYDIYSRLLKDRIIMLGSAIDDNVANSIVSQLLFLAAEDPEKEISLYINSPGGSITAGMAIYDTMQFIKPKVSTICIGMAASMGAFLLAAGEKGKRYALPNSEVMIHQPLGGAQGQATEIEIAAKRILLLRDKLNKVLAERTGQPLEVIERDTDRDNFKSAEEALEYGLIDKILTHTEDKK
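ClpP 10 microg/mL final, pH 8 Tris/KCl buffer with BSA, glycerol, Tween-20; compound pinned in; FRET-FV substrate; RT 20 min; Ex320/Em430; ΔFRET vs ADEP 5.8 microM, DMSO, no enzyme.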
uPA surface inh = cell surface uPA generation inhibition; 0.31% of 330,000 active; cell surface uPA generation assay, qHTS; Potency, µM (highest dose often 38.3 µM), for the others: top-dose activity change, negative = inhibition, usual class: inhibitors; AID 540303; active means well fitted inhibition curve with a large enough effect; inconclusive means small, poorly fitted or top-dose-only effect; inactive means no such curve, though single readings can be large or run the other way; tested in mouse RAW 264.7 cells; further: potency means the concentration at half of the fitted maximal effect; on the % scale 0 is the no-effect control and ±100 the full control effect; nearly all actives have a fitted effect of over 55% in size
An asterisk follows results filed as active; ? = inconclusive; . = no result shown; ! = not confirmed by another sample; [ ] = another dose, or the depositor's remark. Only some compounds are listed: those with a hit (about 4.2% of all), similar ones and a draw of the others. Unless noted, the call rests on the fitted dose curve; in most records, active means well fitted curve in the direction sought with a large enough effect; inconclusive means small, poorly fitted or top-dose-only effect, or another doubt; inactive means no such curve, though single readings can be large; an effect the other way counts as inactive or inconclusive.

SMILES	TCR activator	Sfp inh	ClpP mod	uPA surface inh
COc1ccc(/C=C/C=N/NC(=O)COc2ccc(OC)cc2)cc1	1%[46.1 µM]	4%	-21%	-6%
COc1ccc(/C(O)=C2/C(=O)C(=O)N(CCN3CCOCC3)C2c2ccccn2)cc1 (centres undefined)	-7%	50µM*	-35%	-2%
COc1ccccc1-c1cc(NCc2cnc(C)cn2)ncn1	.	50µM*	.	.
Cc1c(Cl)c(C(F)F)nn1CC(=O)NC1C(=O)N2C(C(=O)O)=C(CSc3nnnn3C)CSC12 (centres undefined)	-3%	?	0%	-10%
COc1cccc(-c2cc(C(F)(F)F)n3nc(C)c(-c4ccccc4)c3n2)c1	.	.	2%	.
Cc1c(O)ccc2c(CN3CCN(Cc4ccccc4)CC3)cc(=O)oc12	6%	9%	3%	-7%
CCc1nnc(NC(=O)c2ccc(NS(=O)(=O)c3ccccc3)cc2)s1	1%[46.1 µM]	12%	28µM*!	.
CCOc1cccc(-c2cc(=O)[nH][nH]2)c1	0%[46.1 µM]	14%	14µM*	9%
COc1ccc(-c2cc(NCCc3ccncc3)n3ncnc3n2)cc1	-3%	11%	32µM*	2%
Nc1nc2ccccc2[nH]1	0%	4%	.	8%
COc1cc(-c2nnc(SCC(=O)N3CCOCC3)o2)cc(OC)c1OC	-10%	-4%	-1%	-14%
CCOC(=O)c1c(-c2ccc(C)o2)csc1NC(=O)CSc1nnc(C)s1	1%	22µM*	-1%	3%
CC1CCC2(CC1)Nc1ccccc1C(=O)N2c1ccccc1 (centres undefined)	5%	10%	28µM*	0%
NS(=O)(=O)c1ccc(-c2ccc(/C=C3\NC(=S)NC3=O)o2)cc1	2%	5.6µM*	0%	-5%
O=S(=O)(O)Sc1ccccc1	.	.	-2%	.
N#Cc1c(-c2ccco2)nc(NCC2CCCO2)[nH]c1=O (centres undefined)	-6%	19%	4%	-1%
Cc1cccc(N(Cc2cc3ccccc3[nH]c2=O)S(=O)(=O)c2ccccc2)c1	-2%[46.1 µM]	-4%	32µM*	1%
CCN1CCCC1CNC(=O)c1ccc2c(c1)NC(=O)/C(=C\c1ccc(C)cc1)S2 (centres undefined)	2%	50µM*	-3%	-16%
COc1ccccc1CNC(=O)CCn1c(=O)c2ccccc2n(CC(=O)Nc2ccc(C)cc2C)c1=O	.	.	-1%	.
CN1C(C(=O)NCc2ccc(OC(F)(F)F)cc2)CC2Cn3c(nc4cc5ccccc5cc43)C21 (centres undefined)	0%	3%	-4%	-5%
CCOc1ccccc1OCCCC(=O)N(CC)CC(=O)Nc1c(F)cccc1F	3%	.	2%	-2%
COc1cccc(-c2ccc(-c3noc(-c4ccccc4F)n3)c(OC)n2)c1	-1%	-2%	14µM*	.
NC1CCc2ccc([N+](=O)[O-])cc21 (centres undefined)	.	.	-1%	.
COc1ccc2nc(SCC(=O)O)nc(C)c2c1	-4%	?	28µM*	0%
CCc1nnc(NS(=O)(=O)c2ccc(NC(=O)/C=C/C(=O)O)cc2)s1	-35%	50µM*	.	-1%
SMILES	TCR activator	Sfp inh	ClpP mod	uPA surface inh
COc1c(C)oc2cc(O)ccc2c1=O	3%[46.1 µM]	28%	18µM*	1%
Fc1ccccc1-n1[nH]nnc1=S	-2%	25µM*	1%	0%
CCOc1ccc(C(=O)CCC(=O)O)cc1	-2%	14%	0%	.
CCOC(=O)c1cnn(-c2cccc(F)c2)c1C1CCNCC1	.	.	-2%	.
COc1ccc(C2=NN(C(=O)CSc3ncccn3)C(c3ccc(OC)cc3)C2)cc1 (centres undefined)	12%[46.1 µM]	-18%	-11%	-3%
COCC1=C2c3ccccc3[C@H](C[N+](=O)[O-])C(C(=O)OC)(C(=O)OC)CC2C2C(=O)N(c3ccccc3)C(=O)C2C1 (some centres undefined)	.	-9%	.	.
Cc1oc2c(CN(C)C)c(O)ccc2c(=O)c1-c1cscn1	1%	17%	25µM*	1%
CNc1nc2c(C)cccn2c(=O)c1C=NCc1ccccc1	2%	-19%	28%	0%
CCCCCCCCCCCCC/C=C/[C@@H](O)[C@@H](N)CO	1%	79µM*!	-2%	-2%
CCN(CC)C(=O)c1cc([N+](=O)[O-])cc2c1-c1ccc([N+](=O)[O-])cc1C2=C(C#N)C#N	10%	71µM*	.	-4%
CCOc1ccc(NC(=O)c2cnc(N3CCCCC3)c3ccccc23)cc1	.	.	-8%	.
C[C@@H](NC(=O)/C(C#N)=C/c1ccc(O)c(O)c1)c1ccccc1	4%	-28%	-1%	?
CN(C)c1ccc(-c2cncnc2NCCN2CCOCC2)cc1	.	79µM*	.	.
COC(=O)N1C(=O)[C@@](c2ccccc2)(C2CCCCC2)N1C(=O)OC	-6%	-2%	0%	8.9µM*
COc1ccc(C)c2sc(N(Cc3cccnc3)C(=O)c3cccs3)nc12	.	.	223%	.
COC(=O)c1ccc(Sc2ccc(C)cc2)c(N)c1	.	50µM*	28µM*	.
COc1ccc(Cl)cc1NC(=O)c1nnn(CC(=O)Nc2ccc3c(c2)OCO3)c1N	5%	10%	-17%	5%
COc1ccc(OC)c2sc(N(CCN(C)C)C(=O)c3cc(Cl)sc3Cl)nc12	-11%	56µM*	-2%	-3%
CC(C)(C)N1C(=O)c2ccccc2NC(=O)N1Cc1ccccc1	-5%	12%	-1%	0%
COc1ccccc1NCC(=O)c1ccc(C)c(C)c1	2%	-17%	.	1%
CCN=c1sc(C(=O)NCCc2ccccc2)cc(=O)n1CC	-1%	56µM*	-1%	-9%
O=C(O)c1cc(O)c2c(c1)[C@H]([C@H]1c3cc(C(=O)O)cc(O)c3C(=O)c3c(O[C@@H]4OC(CO)C(O)C(O)C4O)cccc31)c1cccc(O[C@@H]3OC(CO)C(O)C(O)C3O)c1C2=O (some centres undefined)	.	56µM*	.	.
N#Cc1ccsc1NC(=O)c1cnccn1	.	50µM*	-3%	1%
N#CC1=C(N)OC2=C(CC/C2=C\c2ccc(F)cc2)C1c1ccc(F)cc1 (centres undefined)	-3%[46.1 µM]	11%	.	.
CN(C)S(=O)(=O)c1ccc(NC(=S)NC(=O)c2ccc(Br)o2)cc1	.	56µM*	.	.
Cc1cc2c(c(C)c1Cl)C(c1ccc3c(c1)OCO3)CC(O)(c1ccccc1)O2 (centres undefined)	.	24%	.	.
COc1cc(/C=C\c2ccc(OC)cc2OC)cc(OC)c1	.	50µM*	.	.
CCCNC(=O)c1ccc(N2CCC3(CC2)CC(c2ccccc2)=NO3)c(NC(=O)c2ccc(Br)cc2)c1	-4%	20%	?	-4%
COc1ccc(N2CCN(S(=O)(=O)c3csc(C(N)=O)c3)CC2)cc1	.	.	0%	.
CCOC(=O)[C@]12CCCC=C1N(CCc1ccc(OC)c(OC)c1)C(=O)[C@H](CC(=O)N1CCCC1)C2	.	.	2%	.

Compound activity deposited in PubChem BioAssay by National Center for Advancing Translational Sciences (NCATS).
